Assay outcomes deposited in PubChem BioAssay by National Center for Advancing Translational Sciences (NCATS).
LmPK inh = LmPK (Leishmania mexicana) enzyme inhibition | Potency, µM (top dose mostly 57.5 µM), without a hit: top-dose activity change, negative = inhibition, most hits filed as inhibitors | purified LmPK, Kinase-Glo ATP luminescence, 1 h | AID 1721 | 0.37% of 290,000 active | Q27686; active = well fitted curve in the direction sought with a large enough effect; inconclusive = small, poorly fitted or top-dose-only effect, or another doubt; inactive = no such curve, though single readings can be large; an effect the other way counts as inactive or inconclusive; note: potency is the fitted concentration of half-maximal effect; % is set by controls: 0 for no effect and ±100 for the full control effect
Target sequence (Q27686 whole entry, looked up): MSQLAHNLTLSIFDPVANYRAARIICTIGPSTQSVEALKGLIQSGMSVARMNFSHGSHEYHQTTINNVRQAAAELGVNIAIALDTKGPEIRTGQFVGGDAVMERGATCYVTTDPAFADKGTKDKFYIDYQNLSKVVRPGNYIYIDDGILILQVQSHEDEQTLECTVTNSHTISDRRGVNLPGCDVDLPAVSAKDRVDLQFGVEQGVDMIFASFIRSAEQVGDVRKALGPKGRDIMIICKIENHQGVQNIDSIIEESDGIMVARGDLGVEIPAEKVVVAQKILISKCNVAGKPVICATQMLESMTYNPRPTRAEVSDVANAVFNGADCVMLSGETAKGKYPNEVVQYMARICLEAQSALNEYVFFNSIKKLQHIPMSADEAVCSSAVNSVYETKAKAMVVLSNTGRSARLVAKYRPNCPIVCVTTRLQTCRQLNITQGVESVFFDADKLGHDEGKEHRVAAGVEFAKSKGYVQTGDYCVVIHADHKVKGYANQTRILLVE
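Purified LmPK (0.1 nM) with 0.5 mM PEP and 0.1 mM ADP in imidazole buffer pH 7.2 with MgCl2/KCl, 1 h at room temperature. ATP formed was read by luciferase luminescence and normalized to no-enzyme and uninhibited controls.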
TbPYK inhibitor = T. brucei pyruvate kinase inhibition; TbPYK enzyme, Kinase-Glo Plus ATP luminescence, 45 min; Q57TT1; Potency, µM (highest dose often 76.8 µM), for inactives: at the highest dose activity, negative = inhibition, actives largely listed as inhibitors; 0.12% of 410,000 active; AID 624173; active = well fitted curve in the direction sought with a large enough effect; inconclusive = small, poorly fitted or top-dose-only effect, or another doubt; inactive = no such curve, though single readings can be large; an effect the other way counts as inactive or inconclusive; note: potency is the fitted concentration of half-maximal effect; % is set by controls: 0 for no effect and ±100 for the full control effect; nearly all actives have a fitted effect of over 50% in size
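Assay buffer: 50 mM TEA pH 7.2, 100 mM KCl, 10 mM MgCl2, 0.05% BSA, 0.01% Tween-20. Pyruvate kinase from T. brucei plus substrate met compound, then ADP (130 uM final). Luminescence was read post 45 min RT.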
SARS PLP yeast = blocks SARS-CoV papain-like protease in a yeast assay | 0.19% of 330,000 active | S. cerevisiae expressing SARS-CoV PLpro, growth rescue | AID 485353 | Potency, µM (series often up to 32.9 µM), for inactives: at the top dose activity, positive = growth rescue, actives largely listed as activators; note: potency is the fitted concentration of half-maximal effect; 0% is about no effect; nearly all actives have a fitted effect of over 55% in size
Cycloheximide cs = counter-screen for Shiga toxin inhibitors: cycloheximide protein synthesis inhibition; AID 2314; max response, %; 12% of 300,000 active; cell reporter, cycloheximide protein synthesis inhibition counterscreen; in the data active = max response mostly above about 13%, no sharp cut-off; inactive = mostly below about 14%; note: read at 38.3 µM for the half of the compounds with a filed dose; 0% is about no effect
Shiga toxin inh = blocks Shiga toxin action in Vero cells; Vero cells, Shiga toxin protein synthesis inhibition reporter; inhibition, % at 38.7 µM; 9.2% of 290,000 active; AID 2315; in the data active = inhibition mostly above about 28%, no sharp cut-off; inactive = mostly below about 43%; note: 0% is about no effect
NS1 inh = inhibitors of influenza NS1 protein function; Potency, µM (doses to about 46.1 µM), without a hit: top-dose activity, positive = more growth; 0.4% of 270,000 active; AID 2326; note: potency is the fitted concentration of half-maximal effect; actives are rising curves; nearly all actives have a fitted effect of over 50% in size
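A cell-based growth assay was used: compounds that relieve NS1-induced slow growth of budding yeast raise OD600. Assay medium was yeast nitrogen base with ammonium sulphate and -URA supplement, pH 6.0, with 2% galactose.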
* marks the source's active call; other numbers are inactive results. This is one part of a sample in which hits are shown more often than they occur. Unless noted, calls come from the whole dose curve.

Results for O=C(CN(C(=O)CNC(=O)c1ccco1)c1ccccc1F)NC1CCCCC1 ?
LmPK inh: -5%; TbPYK inhibitor: -8%; SARS PLP yeast: 10%; Cycloheximide cs: -3; Shiga toxin inh: -17; NS1 inh: 13%

Results for CC(NC(=O)C12CC3CC(CC(O)(C3)C1)C2)c1ccccc1 (configuration not stated) ?
LmPK inh: -4%; TbPYK inhibitor: -4%; SARS PLP yeast: 0%; Cycloheximide cs: -1; Shiga toxin inh: -13; NS1 inh: 6%

How did CCOc1ccc2nc(NC(=O)c3cc(=O)c4cc(C)cc(C)c4o3)sc2c1 do in these assays?
TbPYK inhibitor: 0%

How did Cc1ccc(C)c(CNC(=O)Nc2ccccc2)c1 do in these assays?
LmPK inh: 2%; TbPYK inhibitor: 0%; Cycloheximide cs: 30*; Shiga toxin inh: 74*; NS1 inh: 1%

How did COc1cccc(/C=C2\Oc3cc(OCC(=O)N4CCCC4)ccc3C2=O)c1OC do in these assays?
LmPK inh: -2%; TbPYK inhibitor: -4%; SARS PLP yeast: 11%; Cycloheximide cs: 15*; Shiga toxin inh: -4; NS1 inh: 2%

Results for Cc1ccc(-n2c(CSc3nc(C)cc(C)n3)n[nH]c2=S)cc1 ?
LmPK inh: inconclusive; TbPYK inhibitor: 7.1µM*; SARS PLP yeast: 1%; Cycloheximide cs: -3; Shiga toxin inh: -7; NS1 inh: -1%

Results for CC#CC(=O)N1CCC(n2nccc2NC(=O)c2ccc3c(c2)OCO3)CC1 ?
LmPK inh: 1%; TbPYK inhibitor: -2%; SARS PLP yeast: 2%; Cycloheximide cs: 23*; Shiga toxin inh: 72*; NS1 inh: 3%

Results for O=S(=O)(c1cccc(C(F)(F)F)c1)N1CCC(Oc2ccc(-n3cnnn3)cc2)CC1 ?
TbPYK inhibitor: 0%

What do the screens show for `Cn1cnnc1SCC(=O)Nc1ccc2c(c1)CCC2`?
LmPK inh: -2%; TbPYK inhibitor: 7%; SARS PLP yeast: 8%; Cycloheximide cs: 15*; Shiga toxin inh: 35*; NS1 inh: -11%

What do the screens show for `CCc1nc2c(OCCn3cccc3)cccn2c1N(C)C(=O)c1ccc(C)cc1`?
TbPYK inhibitor: -5%

Results for Cc1cc(C(=O)N/N=C/c2ccc([N+](=O)[O-])o2)c(C)o1 ?
LmPK inh: 4%; TbPYK inhibitor: -1%; SARS PLP yeast: -3%; Cycloheximide cs: 1; Shiga toxin inh: -2; NS1 inh: -2%

Results for Cc1cccc(NC(=O)c2ccc(NCC3CCCO3)c([N+](=O)[O-])c2)c1 (configuration not stated) ?
LmPK inh: 6%; TbPYK inhibitor: -6%; SARS PLP yeast: 18%; Cycloheximide cs: 19*; Shiga toxin inh: 2; NS1 inh: 3%

How did CSc1ccccc1C(=O)Nc1cc(C)cc(C)c1 do in these assays?
LmPK inh: -4%; TbPYK inhibitor: 1%; SARS PLP yeast: -5%; Cycloheximide cs: 4; Shiga toxin inh: 57; NS1 inh: -25%

How did CCOC(=O)CNC(=O)CSc1cc(C)nc2ccc(OC)cc12 do in these assays?
LmPK inh: inconclusive; TbPYK inhibitor: 3%; SARS PLP yeast: -1%; Cycloheximide cs: 29*; Shiga toxin inh: 72*; NS1 inh: -6%

How did O=C(CCN1C(=O)/C(=C\c2cccs2)SC1=S)NC1=NCCS1 do in these assays?
LmPK inh: 1%; TbPYK inhibitor: -12%; SARS PLP yeast: -11%; Cycloheximide cs: -5; Shiga toxin inh: -5; NS1 inh: 13%

Results for Cc1ccccc1OCc1nc2ccccc2c(=O)n1/N=C/c1cn[nH]c1-c1ccccc1 ?
LmPK inh: 0%; TbPYK inhibitor: -20%; SARS PLP yeast: 26%; Cycloheximide cs: 7; Shiga toxin inh: 30; NS1 inh: 3%

What do the screens show for `Cc1ccc(C)c(OCc2cc(C(=O)NC3CCN(Cc4ccccc4)CC3)no2)c1`?
LmPK inh: 9%; TbPYK inhibitor: 9%; SARS PLP yeast: -3%; Cycloheximide cs: 29*; Shiga toxin inh: 23; NS1 inh: -11%

Results for COc1ccc(-c2nnc(SCC(=O)NC3CCCC3)nc2-c2ccc(OC)c(OC)c2)cc1OC ?
TbPYK inhibitor: -13%

Results for CCCOC(=O)c1cccc(NC(=O)c2c(-c3ccccc3Cl)noc2C)c1 ?
TbPYK inhibitor: -1%

Results for CC1(c2ccc3noc(-c4ccc(F)cc4)c3c2)OCCO1 ?
LmPK inh: 4%; TbPYK inhibitor: 4%; SARS PLP yeast: -1%; Cycloheximide cs: 19*; Shiga toxin inh: 72; NS1 inh: -8%

How did CCCc1nnc(NC(=O)CCC(=O)N2CCN(S(=O)(=O)c3ccc(C)cc3)CC2)s1 do in these assays?
LmPK inh: 4%; TbPYK inhibitor: -10%; SARS PLP yeast: 1%; Cycloheximide cs: 21; Shiga toxin inh: 53*; NS1 inh: 11%

How did Cc1cccc(OCC(=O)Nc2cccc3nsnc23)c1 do in these assays?
LmPK inh: 8%; TbPYK inhibitor: 0%; SARS PLP yeast: -3%; Cycloheximide cs: 1; Shiga toxin inh: -9; NS1 inh: -9%

What do the screens show for `CCCCOc1ccc(-c2ncc(Cl)cn2)cc1`?
LmPK inh: -3%; TbPYK inhibitor: 8%; SARS PLP yeast: 3%; Cycloheximide cs: 17*; Shiga toxin inh: 35*; NS1 inh: 3%

How did Cc1csc(Nc2ccc(Cl)cc2)n1 do in these assays?
LmPK inh: 2%; TbPYK inhibitor: -5%; SARS PLP yeast: 0%; Cycloheximide cs: 24*; Shiga toxin inh: 73*; NS1 inh: -8%

Results for CN(C)S(=O)(=O)c1cccc(C(=O)NCCNC(=O)c2cccc(S(=O)(=O)N(C)C)c2)c1 ?
LmPK inh: -2%; TbPYK inhibitor: -23%; SARS PLP yeast: 0%; Cycloheximide cs: -1; Shiga toxin inh: 21; NS1 inh: 0%

How did Cn1nnnc1SCCCNCc1cc(Cl)ccc1OCc1ccccc1 do in these assays?
TbPYK inhibitor: -1%

Results for COc1ccc(CCc2ccc3cc(OC)ccc3n2)cc1 ?
TbPYK inhibitor: -1%

How did Oc1csc(Cc2nc(-c3ccc(-c4ccccc4)cc3)cs2)n1 do in these assays?
LmPK inh: 4%; TbPYK inhibitor: 4%; SARS PLP yeast: -4%; Cycloheximide cs: 27*; Shiga toxin inh: 53*; NS1 inh: 6%

Results for CC(=O)c1ccc(OCc2ccccc2)c(C)c1O ?
LmPK inh: 1%; TbPYK inhibitor: -1%; SARS PLP yeast: -9%; Cycloheximide cs: 29*; Shiga toxin inh: 32; NS1 inh: -42%

What do the screens show for `COC(=O)c1ccc2nc(Nc3nc4ccc(F)cc4s3)sc2c1`?
LmPK inh: 2%; TbPYK inhibitor: -14%; SARS PLP yeast: -28%; Cycloheximide cs: 28*; Shiga toxin inh: -34; NS1 inh: 5%
